Screens deposited in PubChem BioAssay by National Center for Advancing Translational Sciences (NCATS).
DT40 TDP1 no CPT: qHTS for Inhibitors of human tyrosyl-DNA phosphodiesterase 1 (TDP1): qHTS in cells in absence of CPT; DT40 Tdp1-/- hTDP1 cells, no CPT, ATP luminescence, 48 h; Potency, µM (series often up to 46.2 µM), most hits filed as inhibitors; actives 15% (n = 420,000); AID 686978, 2013; note: nearly all actives have a fitted effect of over 55% in size
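Chicken DT40 Tdp1-/- cells complemented with human TDP1, screened without camptothecin (DMSO vehicle only), 400 cells/well. Compounds pin-transferred, cells incubated at 37 °C for at least 48 hr. Growth read as ATP-dependent luminescence (CellTiter-Glo, 30 min at RT).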
RORgamma inh: ROR gamma (mouse) transcription inhibition | P51450 | Drosophila S2 Gal4-RORgamma UAS-luciferase reporter, 20 h | Potency, µM (top dose mostly 53.6 µM), hits mostly inhibitors | actives 5.4% (n = 310,000) | AID 2551; note: nearly all actives have a fitted effect of over 60% in size
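A Gal4/UAS one-hybrid system in insect cells: metallothionein-promoter Gal4–ROR gamma fusion plus Photinus luciferase reporter. Copper sulfate 700 uM final, 20 hr ambient incubation, luminescent detection after 10 min with reagent.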
Gal4-VP16 FLuc: counter-screen for ROR gamma inhibitors: Gal4-VP16 reporter. Drosophila S2 Gal4-VP16 UAS-luciferase, luminescence, 20 h. Potency, µM (titrated, usually from 53.6 µM), usual class: inhibitors. actives 3.5% (n = 310,000). AID 2546;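 note: Gal4-VP16 expression switched on by copper sulfate through the metallothionein promoter; nearly all actives have a fitted effect of over 50% in size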
DT40 TDP1 CPT: growth inhibition of DT40 Tdp1-/-;hTDP1 cells with camptothecin (screen for TDP1 inhibitors) | actives 12% (n = 420,000) | Potency, µM (top dose mostly 46.2 µM), usual class: inhibitors | chicken DT40 Tdp1-/-;hTDP1 cells + 20 nM CPT, ATP luminescence, 48 h; note: nearly all actives have a fitted effect of over 55% in size
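Chicken DT40 Tdp1-/- cells complemented with human TDP1, 400 cells/well, exposed to compounds plus 20 nM camptothecin for at least 48 h at 37 C; viability read as ATP content by CellTiter-Glo luminescence.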
TDP1 inh: blocks human tyrosyl-DNA phosphodiesterase 1. Q9NUW8. AID 485290. actives 0.28% (n = 350,000). recombinant TDP1, AlphaScreen DNA substrate cleavage. Potency, µM (highest dose often 130 µM), actives largely listed as inhibitors; note: nearly all actives have a fitted effect of over 40% in size
Target sequence (Q9NUW8 whole entry, looked up): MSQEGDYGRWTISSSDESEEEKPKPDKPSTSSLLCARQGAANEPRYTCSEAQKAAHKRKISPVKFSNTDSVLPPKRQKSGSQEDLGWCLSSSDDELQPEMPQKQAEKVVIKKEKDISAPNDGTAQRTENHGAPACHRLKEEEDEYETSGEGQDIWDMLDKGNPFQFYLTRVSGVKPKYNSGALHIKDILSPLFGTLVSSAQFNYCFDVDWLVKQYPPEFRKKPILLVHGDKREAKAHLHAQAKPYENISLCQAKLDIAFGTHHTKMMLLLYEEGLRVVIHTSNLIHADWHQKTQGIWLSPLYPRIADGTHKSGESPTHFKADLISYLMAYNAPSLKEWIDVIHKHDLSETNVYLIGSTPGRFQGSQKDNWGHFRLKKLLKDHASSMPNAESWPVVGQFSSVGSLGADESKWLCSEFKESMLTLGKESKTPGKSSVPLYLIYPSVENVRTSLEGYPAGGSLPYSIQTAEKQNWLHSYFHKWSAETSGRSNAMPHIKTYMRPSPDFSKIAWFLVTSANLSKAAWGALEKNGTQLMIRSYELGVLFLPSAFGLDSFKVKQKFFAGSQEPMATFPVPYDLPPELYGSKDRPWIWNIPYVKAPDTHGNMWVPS
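Signal: AlphaScreen proximity between streptavidin donor and anti-FITC acceptor beads on intact substrate. Reaction: Tdp1 1 nM, substrate 15 nM final, 5 min RT after 15 min compound preincubation.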
Hits are given with their value; - = inactive; ? = inconclusive; . = not tested or not shown; [ ] = remark or other dose. Hits are enriched below; roughly 19% of the tested compounds scored in any of these assays. Calls come from the whole dose curve; as a rule, active = well fitted curve in the direction sought with a large enough effect; inconclusive = small, poorly fitted or top-dose-only effect, or another doubt; inactive = no such curve, though single readings can be large; an effect the other way counts as inactive or inconclusive.

SMILES | DT40 TDP1 no CPT | RORgamma inh | Gal4-VP16 FLuc | DT40 TDP1 CPT | TDP1 inh
Cc1ccc(N=C2c3ccccc3C(=O)C2[N+](=O)[O-])cc1C (configuration not stated) | ? | - | ? | - | -
CCCn1c(=N)c(C(=O)NCc2ccc3c(c2)OCO3)cc2c(=O)n3cccc(C)c3nc21 | ? | - | - | - | -
CCCc1nc2ccccc2n1Cc1ccccc1OC | ? | 6.31µM | ? | - | -
Cc1ccc(S(=O)(=O)N2CCN(C(=O)c3cc(S(=O)(=O)N(C)C)ccc3N3CCCC3)CC2)cc1 | - | . | . | - | -
COc1ccc(C(=O)N(Cc2nc(-c3ccc(C)cc3)no2)C(C)C)cc1OC | ? | - | - | - | -
O=C(NCCCCc1ccccc1)Nc1cccc(F)c1 | 23µM | ? | - | ? | -
O=C(CSc1ccccc1C(=O)O)Nc1cccc(C(=O)O)c1 | - | - | - | - | -
CCOCCCNC(=O)/C(C#N)=C/c1ccc(Cl)c([N+](=O)[O-])c1 | 7.3µM | 13µM | ? | 2.6µM | -
C=CCSc1nc2sc3c(c2c(=O)[nH]1)CC(C)(CC)OC3 (configuration not stated) | ? | - | - | ? | .
Cc1cccc(NC(=O)CN2C(=O)N/C(=C/c3ccc(C)o3)C2=O)c1 | - | ? | 18µM | - | -
CCOC(=O)c1cc(-c2ccccc2)n(CCC(=O)Nc2nc3c(C)cccc3s2)c1C | 13µM | . | . | 13µM | -
COc1cc(OC)cc(-c2nnc(NC(=O)Cc3ccc(F)cc3)o2)c1 | 2.59µM | 0.708µM | 0.631µM | 1.46µM | -
Cc1ccc(Cn2c(C3CCCN3c3nc(-c4ccc(F)cc4)cs3)nc3cc(Cl)c(Cl)cc32)cc1 (configuration not stated) | - | . | . | - | .
COc1ccc2cc(CN(Cc3ccco3)Cc3nnnn3C3CCCCC3)c(=O)[nH]c2c1 | ? | - | - | 26µM | -
CC(C)CN(C(=O)COC(=O)c1ccccc1Sc1ccccc1C#N)C1CCS(=O)(=O)C1 (configuration not stated) | - | - | - | ? | -
CCc1cc2c(NCC(=O)O)ncnc2s1 | ? | - | - | - | -
Cc1cccc(N2CCN(C(=O)CCN3C(=S)NC(C)(C)CC3C)CC2)c1C (configuration not stated) | ? | 4.5µM | ? | ? | -
NC(=O)c1cc(S(=O)(=O)NCC2CCC(C(=O)Nc3cccc(Cl)c3)CC2)cs1 (configuration not stated) | ? | . | . | ? | -
COc1cccc(N2CCN(C(=O)C3CCCN(c4ncnc5c4nc4n5CCCCC4)C3)CC2)c1 (configuration not stated) | ? | - | - | 16µM | -
O=C(CCS(=O)(=O)c1cccc2nonc12)N1CCN(c2ccc(F)cc2)CC1 | - | - | -[0.365 µM] | - | -
Cc1ccc(CN(C(=O)COc2ccc(F)cc2)C2CCS(=O)(=O)C2)o1 (configuration not stated) | - | . | . | - | -
Cc1ccc(S(=O)(=O)N2CCN(c3ncnc4scc(-c5ccc(F)cc5)c34)CC2)cc1 | 15µM | . | . | ? | -[0.505 µM]
O=C(/C=C/c1ccc(Cl)cc1)N1CCN(c2ccc([N+](=O)[O-])c(N3CCOCC3)c2)CC1 | ? | ? | ? | ? | -
COc1cccc(C(N)c2nc(-c3csc4ccccc34)cs2)c1 (configuration not stated) | 2.9µM | . | . | 3.7µM | .
Cc1ccc(C)c(N2N=C(C(=O)Nc3ccccc3N3CCOCC3)CCC2=O)c1 | ? | . | . | ? | -
SMILES | DT40 TDP1 no CPT | RORgamma inh | Gal4-VP16 FLuc | DT40 TDP1 CPT | TDP1 inh
Cc1ccc(-c2c(CN3CCN(c4cccc(C)c4C)CC3)csc2C)cc1 | 21µM | . | . | 15µM | -
CC(C)c1ccc(/C=C2\NC(=S)N(Cc3cccnc3)C2=O)cc1 | ? | 7.9µM | - | ? | .
COc1ccc(/C=C/C(=O)Nc2cc(C(F)(F)F)ccc2Cl)cc1OC | ? | ? | - | 29µM | -
Cc1cccc(NC(=S)N2CCN(C(=O)C3CCCO3)CC2)c1 (configuration not stated) | - | - | - | - | -
CCOC(=O)c1c(C)[nH]c2ccc3c(c12)CN1CCc2cc(OC)ccc2[C@@H]1O3 | 7.5µM | - | ? | 8.4µM | -
CCCCCCCCCC[n+]1cccc(Br)c1 | 5µM | . | . | 1.4µM | .
COc1cccc(-c2cnc3c(NC=O)cc(-c4ccoc4)cn23)c1 | 15µM | . | . | 13µM | .
C(=N\Nc1ccccn1)/c1ccc2c(c1)OCCO2 | ? | 13µM | ? | - | -
O=C(c1ccco1)C(O)c1ccco1 (configuration not stated) | - | - | - | - | .
Fc1ccc(-c2csc(N3CCC(c4ccccc4)C3)n2)cc1 (configuration not stated) | ? | - | - | - | -
CC(C)c1ccc(C2NC(=S)NC3=C2C(=O)CCC3)cc1 (configuration not stated) | - | ? | - | - | -
CCOc1ccc(CNC(=S)Nc2ccccc2)cc1Cl | ? | 5.6µM | 5.6µM | ? | -
Cc1ccc(CN2C(=O)CCC2C(=O)NCCCN2CCC(C)CC2)cc1 (configuration not stated) | - | - | - | - | -
Cn1c(=O)c2c(nc(CN3CCN(Cc4ccccc4)CC3)n2Cc2ccc(F)cc2)n(C)c1=O | ? | - | - | ? | -
COc1ccc(-c2csc3ncnc(N4CCN(c5ccccc5)CC4)c23)cc1 | ? | - | - | ? | -
O=C(C1=C(O)C(=O)N(CCCN2CCOCC2)C1c1ccc(Cl)cc1)c1cc2ccccc2o1 (configuration not stated) | - | - | - | - | -
S=C1NC2=C(CCC/C2=C\c2ccccc2)C(c2ccccc2)N1 (configuration not stated) | 15µM | 3.5µM | 8.9µM | ? | -
Cc1ccc(O)c(C(=O)c2cc(C#N)c3nc4ccccc4n3c2)c1 | 9.2µM | - | - | ? | -
COCCNC(=O)C1CCCN(C(=O)c2cc(C(C)(C)C)nn2C)CC1 (configuration not stated) | - | . | . | - | .
CC(=O)Nc1ccc(SC[C@H](C)CN2CC[C@H](O)CCC2=O)cc1 | - | . | . | - | -
CCCCNC(=O)CS(=O)Cc1nc(-c2ccc(C)cc2)oc1C (configuration not stated) | - | - | - | - | -
CCOc1ccc2[nH]c(=O)c(CN(Cc3nnnn3Cc3ccco3)C3CCCCC3)cc2c1 | 12µM | - | - | ? | .
CCc1ccc(-c2nc(SCC(=O)NCC3CCCO3)c(-c3ccc(C)cc3)[nH]2)cc1 (configuration not stated) | ? | . | . | - | -
O=C(O)c1ccc2cc(-c3ccccc3)[nH]c2c1 | - | . | . | - | .
Cc1ccc(CN(Cc2ccco2)C(=O)c2oc3c(C)c(C)ccc3c2C)cc1 | 23µM | . | . | ? | -
SMILES | DT40 TDP1 no CPT | RORgamma inh | Gal4-VP16 FLuc | DT40 TDP1 CPT | TDP1 inh
CCOC(=O)c1ccc(NC(=O)CCCn2c(=O)c3cccn3c3cccnc32)cc1 | 18µM | . | . | ? | -
CCN(CC(=O)NCCc1ccc(S(N)(=O)=O)cc1)Cc1nc2cc(OC)c(OC)cc2c(=O)[nH]1 | - | - | - | - | -
Cc1cc(=O)[nH]c2c(N=Nc3ccc(O)cc3)c(N)nn12 | ? | ? | ? | ? | -
O=[N+]([O-])c1ccc(Sc2ccc(Cl)c(Cl)c2)nc1 | - | - | - | ? | -
c1ccc(Nc2ccccn2)cc1 | 26µM | - | - | ? | -
COc1ccc(N2C(=O)CSC23C(=O)N(CC(=O)NCc2ccccc2)c2ccccc23)cc1 (configuration not stated) | ? | . | . | - | -
COc1ccc(N(CC(=O)NCc2ccccc2)S(=O)(=O)c2c(C)n[nH]c2C)cc1 | - | - | - | 20.6µM | -
COc1ccc(OC)c(-n2c(C)cc(/C=C3\C(=N)N4N=C(CC(=O)N5CCOCC5)SC4=NC3=O)c2C)c1 | - | ? | - | - | -
C=CCn1c(O)c(C2=c3ccccc3=NC2=O)s/c1=N/c1nccs1 | ? | - | - | ? | -
